# From the supplement of paper PMC10127200
# Counter-ions that a name gives are not always drawn.
# Key:
# Assay in all cases: Euclidean distance of Cell Painting phenotypic profile (signed KS, 77 features) to DMSO centroid (dimensionless distance); 5 or 10 uM (library dependent); higher = stronger phenotypic change vs DMSO (phenoactivity)
# Conditions in all cases: 48 h
# 786-O = tested on: 786-O
# How it was run: (§1)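 Five cancer lines, together with a healthy fibroblast line, received library compounds for 48 h at a library-dependent 10 or 5 uM and 0.1% DMSO final. Harmony then derived 77 features from confocal 20X images (9 fields/well) of the stained cells, scoring each as a signed Kolmogorov-Smirnov statistic against same-plate vehicle wells. After plate-position correction, correlation weighting and replicate averaging at the top dose, phenoactivity was taken as each profile's Euclidean distance to the median vehicle profile.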
# A549 = tested on: A549
# How it was run: as §1
# DU145 = tested on: DU145
# How it was run: as §1
# FB = tested on: FB
# How it was run: as §1
# HEPG2 = tested on: HEPG2
# How it was run: as §1
# OVCAR4 = tested on: OVCAR4
# How it was run: as §1
Structure (SMILES),Euclidean distance (786-O),Euclidean distance (A549),Euclidean distance (DU145),Euclidean distance (FB),Euclidean distance (HEPG2),Euclidean distance (OVCAR4)
COc1ccc(NC(=O)c2ccc(C(=N)N(C)C)cc2)c(C(=O)Nc2ccc(Cl)cn2)c1 [Betrixaban],1.22,0.664,0.647,0.875,0.841,0.904
CN1C(CCl)Nc2cc(Cl)c(S(N)(=O)=O)cc2S1(=O)=O (configuration not stated) [Methyclothiazide],1.01,0.722,0.72,0.776,0.485,1.52
C#C[C@]1(O)CC[C@H]2[C@@H]3CCc4cc(OC)ccc4[C@H]3CC[C@@]21C [Mestranol],1.12,0.814,0.785,1.26,0.905,1.38
CONC(=O)Nc1ccc(-c2sc3c(c2CN(C)C)c(=O)n(-c2ccc(OC)nn2)c(=O)n3Cc2c(F)cccc2F)cc1 [Relugolix],1.06,0.927,1.37,1.4,0.841,1.3
CS(=O)(=O)c1ccc(C2=C(c3ccccc3)C(=O)OC2)cc1 [Rofecoxib],1.05,0.859,0.686,0.821,0.51,1.24
CC(C)c1c(C(=O)Nc2ccccc2)c(-c2ccccc2)c(-c2ccc(F)cc2)n1CC[C@@H](O)C[C@@H](O)CC(=O)O [Atorvastatin Calcium],2.68,1.33,1.15,3.05,2.23,1.8
c1coc(CNc2ncnc3[nH]cnc23)c1 [Kinetin],1.36,1.02,0.682,1.33,0.627,1.72
CCc1cc2c(cc1N1CCC(N3CCOCC3)CC1)C(C)(C)c1[nH]c3cc(C#N)ccc3c1C2=O,1.54,2.54,0.905,1.15,0.968,1.01
CNC(=O)CN1CCC(Oc2cc3c(Nc4cccc(Cl)c4F)ncnc3cc2OC)CC1 [Sapitinib (AZD8931)],1.67,3.03,2.21,2.79,1.18,3.03
CC[C@H](Nc1ncnc2[nH]cnc12)c1oc2ccccc2c(=O)c1-c1cccc(F)c1 [Tenalisib (RP6530)],0.975,0.66,0.791,1.47,0.466,0.678
c1ccc2c(Oc3nc(Nc4ccc(N5CCOCC5)cc4)c4ncn(C5CCCCC5)c4n3)cccc2c1 [Purmorphamine],1.93,1.81,0.922,0.758,1.17,1.94
CO[C@@]1(NC(=O)Cc2cccs2)C(=O)N2C(C(=O)O)=C(COC(N)=O)CS[C@@H]21 [Cefoxitin sodium],1.26,0.874,1.51,1.02,0.857,0.983
Cc1onc(-c2ccccc2Cl)c1C(=O)N[C@@H]1C(=O)N2[C@@H]1SC(C)(C)[C@@H]2C(=O)O [Cloxacillin Sodium],0.711,0.744,0.6,0.941,1.02,1.39
CCCCC(CC)COC(=O)CC(C(=O)OCC(CC)CCCC)S(=O)(=O)O (configuration not stated) [Docusate Sodium],0.771,0.602,0.942,1.2,0.96,1.25
COC(=O)C1=C(C)NC(C)=C(C(=O)OC(C)C)C1c1cccc2nonc12 (configuration not stated) [Isradipine],1.36,1.33,1.21,1.42,1.56,1.1
OC[C@@H](O)[C@@H](O)[C@H](O)[C@@H](O)CO [Sorbitol],1.36,0.586,0.79,0.737,0.791,1.21
COC(=O)Nc1nc2cc(Sc3ccccc3)ccc2[nH]1 [Fenbendazole],2.61,2.78,3.05,2.21,2.12,2.83
CC1(C)S[C@@H]2[C@H](NC(=O)[C@H](NC(=O)N3CCN(S(C)(=O)=O)C3=O)c3ccccc3)C(=O)N2[C@H]1C(=O)O [Mezlocillin Sodium],1.2,0.987,1.43,1.15,1.72,0.751
Cc1cc(C)cc(NC(=O)Cc2ccc(OC(C)(C)C(=O)O)cc2)c1 [Efaproxiral Sodium],1.04,0.727,0.774,0.966,0.587,0.981

Structure (SMILES),Euclidean distance (786-O),Euclidean distance (A549),Euclidean distance (DU145),Euclidean distance (FB),Euclidean distance (HEPG2),Euclidean distance (OVCAR4)
NC[C@@H]1O[C@H](O[C@H]2[C@@H](O)[C@H](O[C@@H]3[C@@H](O)[C@H](N)C[C@H](N)[C@H]3O[C@H]3O[C@H](CO)[C@@H](O)[C@H](O)[C@H]3N)O[C@@H]2CO)[C@H](N)[C@@H](O)[C@@H]1O [Paromomycin Sulfate],1.05,1.06,0.88,1.2,0.817,1
C=CC(=O)Nc1cc(Nc2nccc(-c3cn(C4CC4)c4ccccc34)n2)c(OC)cc1N(C)CCN(C)C,5.66,5.01,3.44,2.32,2.67,1.92
O=C(Nc1ccc(O)cc1)c1ccccc1O [Osalmid],1.02,0.634,1.01,1.27,0.744,0.853
CCc1c(Cl)c(O)c(Cl)c(O)c1C(=O)O[C@H]1[C@H](O)[C@H](OC)[C@H](OC/C2=C\C=C\C[C@H](O)/C(C)=C/[C@H](CC)[C@@H](O[C@@H]3OC(C)(C)[C@@H](OC(=O)C(C)C)[C@H](O)[C@@H]3O)/C(C)=C/C(C)=C/C[C@@H]([C@@H](C)O)OC2=O)O[C@@H]1C [Fidaxomicin],1.59,1.88,1.64,1.94,1.5,1.68
CC(C)[C@H](C(=O)Nc1ccc(C(=O)NO)cc1)c1ccccc1,3.25,4.55,3.1,4.34,4.16,3.22
CC(C)COCC(CN(Cc1ccccc1)c1ccccc1)N1CCCC1 (configuration not stated) [Bepridil hydrochloride],1.64,2.55,2.06,1.65,1.94,1.73
CC(=O)Nc1ccc(CC(=O)O)cc1 [Actarit],1.12,0.862,0.902,1.09,0.464,0.872
O=C1CN(/N=C/c2ccc(-c3ccc([N+](=O)[O-])cc3)o2)C(=O)N1 [Dantrolene sodium hemiheptahydrate],0.731,0.894,1.67,1.21,0.638,1.31
CC1=C(/C=C/C(C)=C/C=C/C(C)=C/C(=O)Nc2ccc(O)cc2)C(C)(C)CCC1 [Fenretinide],2.9,2.87,1.92,2.58,1.91,2.4
O=C(OCCOCCO)c1ccccc1Nc1cccc(C(F)(F)F)c1 [Etofenamate],0.974,0.683,1.59,1.79,0.744,0.722
NCCS(=O)(=O)O [Taurine],1.5,0.858,1.34,0.921,0.768,1.35
CC1(C)CC(Oc2ccc(-c3ccc(-c4cn[nH]c4)cc3O)nn2)CC(C)(C)N1 [Branaplam (LMI070)],2.88,2.86,4.33,3.24,3.03,3.09
CN(C)CCOC(C)(c1ccccc1)c1ccccn1 (configuration not stated) [Doxylamine Succinate],1.09,0.709,1.18,1.42,0.475,1.14
CCCOc1ccc(C(=O)OCCN(CC)CC)cc1N [Proparacaine HCl],1.06,1.11,1.7,1.27,0.765,1.27
Cn1cnc2c(F)c(Nc3ccc(Br)cc3F)c(C(=O)NOCCO)cc21,2.04,2.89,2.61,3.82,1.63,1.91
CCC(C)(C)c1ccc(CC(C)CN2C[C@@H](C)O[C@@H](C)C2)cc1 (some centres not stated) [Amorolfine HCl],0.719,0.701,0.552,1.61,0.635,0.693
CO/N=C(/C(=O)N[C@@H]1C(=O)N2C(C(=O)OCOC(=O)C(C)(C)C)=C(C)CS[C@H]12)c1csc(N)n1 [Cefetamet pivoxil hydrochloride],1.66,1.04,1.11,0.939,0.729,0.914
CCN[C@@H]1C[C@H](N)[C@@H](O[C@H]2OC(CN)=CC[C@H]2N)[C@H](O)[C@H]1O[C@H]1OC[C@](C)(O)[C@H](NC)[C@H]1O [Netilmicin Sulfate],1.12,0.92,1.18,0.946,0.625,0.916
